Bioassay records: PubChem BioAssay, Broad Institute
Glyco luc inh: blocks N-linked glycosylation in D54 reporter cells. 0.23% of 360,000 active. D54 ERlucT glycosylation luciferase reporter, 24 h; percent of 100 nM tunicamycin response. reporter increase, % at 12.5 µM;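 active = mean luciferase reporter signal, scaled so untreated is 0 and the glycosylation-blocking control 100, at or above a set limit in every replicate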;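 note: luciferase carries N-glycosylation sites so blocking glycosylation raises the light; 0% = median of neutral control wells and 100% = median of 100 nM tunicamycin wells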
dFosB act-1: mouse delta FosB homodimer activation; activation, % at 25 µM; purified delta FosB, TAMRA-CDK5 oligo fluorescence polarization; percent of positive-control signal above neutral wells; 0.99% of 340,000 active; AID 493131; P13346;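 active = mean activation above about 17%, with every replicate also reaching it, limit read from the data, passing the limit was not always enough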
RAD52 anneal inh: RAD52 (human) annealing inhibition. inhibition, % at 18.7 µM. recombinant RAD52 DNA annealing, FRET fluorescence. 0.46% of 360,000 active;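 active = every replicate showing at least 50% inhibition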
RAD54 inh: inhibitors of human RAD54 branch migration; RAD54 Holliday junction branch migration, FAM/BHQ fluorescence; inhibition, % at 10.4 µM; 0.14% of 360,000 active; AID 602329;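 active = mean normalized replicate activity at least 40 and at least half of replicates scoring 40 or more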;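 note: 0% = median of neutral control wells and 100% = median of positive control wells; inhibitors cause a drop in the FAM fluorescence signal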
Target sequence (Q92698 whole entry, looked up): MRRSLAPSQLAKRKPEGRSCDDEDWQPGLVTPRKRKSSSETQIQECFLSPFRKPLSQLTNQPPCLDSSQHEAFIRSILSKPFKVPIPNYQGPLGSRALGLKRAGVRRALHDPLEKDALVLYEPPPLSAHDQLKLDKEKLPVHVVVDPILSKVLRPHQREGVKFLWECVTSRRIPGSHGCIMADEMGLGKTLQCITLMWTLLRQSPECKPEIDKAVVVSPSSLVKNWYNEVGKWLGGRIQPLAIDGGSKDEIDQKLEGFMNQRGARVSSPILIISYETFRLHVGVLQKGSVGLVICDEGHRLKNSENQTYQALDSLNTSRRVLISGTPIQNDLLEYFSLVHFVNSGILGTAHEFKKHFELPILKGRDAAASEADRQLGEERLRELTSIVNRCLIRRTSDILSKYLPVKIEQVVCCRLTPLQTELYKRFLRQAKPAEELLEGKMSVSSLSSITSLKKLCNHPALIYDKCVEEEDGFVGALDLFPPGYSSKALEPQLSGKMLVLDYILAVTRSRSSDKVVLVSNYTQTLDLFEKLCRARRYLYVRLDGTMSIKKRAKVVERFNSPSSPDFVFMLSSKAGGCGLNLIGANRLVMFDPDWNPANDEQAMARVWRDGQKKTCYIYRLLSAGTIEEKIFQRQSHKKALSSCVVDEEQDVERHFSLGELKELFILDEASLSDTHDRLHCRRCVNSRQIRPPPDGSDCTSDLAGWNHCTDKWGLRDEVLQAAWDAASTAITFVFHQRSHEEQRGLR
PvdQ inh: P. aeruginosa PvdQ acylase inhibition. purified PvdQ acylase, fluorescence plate reader. inhibition, % at 10 µM. 0.063% of 340,000 active; in the data active = inhibition above about 30%, passing the limit was not always enough;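 note: 0% = vehicle neutral wells and 100% = reference inhibitor wells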
CFTR F508del cor: CFTR F508del correction in bronchial cells | CFBE cells, YFP halide quenching; stimulated with forskolin plus potentiator P3; % fluorescence drop versus neutral controls | activity (quench increase), % at 7.58 µM | 0.36% of 350,000 active | AID 720511;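 active = mean added fluorescence quench of at least 8% versus neutral control, with both replicates also reaching 8%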;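 note: cells transiently co-express mutant CFTR-F508del with the halide-sensitive YFP; corrector assay measuring rescue of mutant channel to the surface after 24 h compound exposure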
dFosB act-2: enhances mouse delta FosB homodimer binding to DNA. purified delta FosB, TAMRA-CDK5 oligo fluorescence polarization; normalised: neutral wells 0, positive control 100. shares compounds with dFosB act-1. 2,400 tested, under 10 active. activation, % at 24.9 µM. AID 588690;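 active = highest replicate activation at or above 34% and every replicate reaching that threshold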;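 note: higher polarization means more probe DNA bound by delta FosB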
* marks the source's active call; other numbers are inactive results; ? = inconclusive; nt = no result given. A selection: hits, their analogues and other compounds. The true share with any hit is near 1.5%.

SMILES	Glyco luc inh	dFosB act-1	RAD52 anneal inh	RAD54 inh	PvdQ inh	CFTR F508del cor	dFosB act-2
COc1cccc(CNc2nc3cc(-c4cccc(OC)c4)sc3c(=O)n2C)c1	-3.9	nt	-12.9	-4.6	nt	1.8	nt
C[C@H](O)C#Cc1ccc2c(c1)O[C@@H](CN(C)Cc1ccncc1)[C@H](C)CN([C@@H](C)CO)S2(=O)=O	nt	nt	2.5	3.2	nt	-1.4	nt
COc1cccc(-c2nnc(NC(=O)c3cccs3)s2)c1	3.3	34.5*	0.7	nt	-13.1	-1.7	0.9
O=C/C=C/c1ccc(-c2ccccc2)cc1	nt	nt	7.0	6.9	nt	-6.3	nt
O=C(Cn1cnc2c(oc3nc4c(cc32)CCCC4)c1=O)Nc1cccc(Cl)c1	-8.1	20.2*	-21.4	10.5	-15.4	-3.4	-0.7
COc1ccccc1N(C)S(=O)(=O)c1ccc(C(=O)OCC(=O)Nc2ccc(C(N)=O)cc2)cc1	2.0	65.9*	-19.0	5.1	18.8	0.9	2.4
Cc1cccc(-n2nnnc2SCC(=O)c2cc(C)n(Cc3ccco3)c2C)c1	-0.6	21.4*	nt	14.1	-12.3	nt	1.3
CO[C@@H]1CN(C)C(=O)c2cc(NC(=O)C3CCC3)ccc2OC[C@@H](C)N(Cc2ccncc2)C[C@@H]1C	nt	nt	11.8	0.0	nt	5.6	nt
NC(=O)c1ccc(NC(=O)CNC(=O)c2sc3ccccc3c2Cl)cc1	1.2	37.7*	-16.2	9.1	9.2	-1.0	1.9
CCCN1C[C@@H](C)[C@@H](OC)CN(C)C(=O)c2cc(NC(=O)COC)ccc2OC[C@H]1C	nt	nt	nt	-5.8	nt	0.4	nt
O=C(COC(=O)c1cccnc1Nc1cccc(C(F)(F)F)c1)NCc1ccc2c(c1)OCO2	1.2	19.1*	nt	5.7	-11.9	nt	3.1
CCOc1ccc(S(=O)(=O)Nc2nc3ccccc3nc2-n2ccc(=NC(=O)c3cccs3)cc2)cc1	-1.7	39.6*	-265.1	nt	2.9	-2.6	6.5
O=C(COC(=O)c1cc([N+](=O)[O-])ccc1NCCO)Nc1cccc(S(=O)(=O)N2CCCC2)c1	0.0	30.6*	-15.7	9.3	16.1	0.1	1.4
CCCNC(=O)[C@H]1[C@H](CO)[C@H]2Cn3c(ccc(-c4cccc(F)c4)c3=O)[C@H]2N1C(=O)CC	nt	nt	-8.4	-9.2	nt	0.2	nt
CC(=O)Nc1ccc(NC(=O)Cn2c(=O)n(-c3ccc(F)cc3)c(=O)c3oc4ccccc4c32)cc1	-0.6	20.7*	-12.9	nt	-12.2	-0.2	0.6
CCOc1ccccc1-c1cc(C(=O)N/N=C/c2cccnc2)c2ccccc2n1	-5.8	-10.8	-34.3	-1.6	-0.8	-0.3	nt
C[C@@H]1CN([C@H](C)CO)C(=O)c2cc(-c3ccccc3)cnc2O[C@H]1CN(C)Cc1ccccc1	nt	nt	-3.9	4.2	nt	-1.0	nt
C#CCOCCOCCOCCNc1nc(N2CCN(C(=O)C(Cc3cc4ccccc4[nH]3)n3cc(C(N)C(C)CC)nn3)CC2)nc(N2CCN(C(=O)C(Cc3cc4ccccc4[nH]3)n3cc(C(N)C(C)CC)nn3)CC2)n1 (stereo unspecified)	-0.8	?	nt	9.1	-0.9	nt	nt
CCOc1ccc(NC(=O)CCN2CCN(c3ccccc3)CC2)cc1	1.6	-5.3	nt	12.9	-14.7	nt	nt
COc1ccc([Si](C)(C)[C@@H]2[C@@H](CCn3cc(CCO)nn3)O[C@]3(C(=O)N(c4ccccc4)c4ccccc43)[C@H]2C)cc1	nt	nt	23.6	-8.7	nt	-0.1	nt
Cc1cccc(NC(=O)CN2C(=O)COc3ccc(Cl)cc32)c1	-1.6	-2.7	-11.1	-2.8	11.5	-3.8	nt
Cc1noc(C)c1S(=O)(=O)Nc1ccc2c(c1)C(=O)N([C@H](C)CO)C[C@H](C)[C@H](CN(C)S(=O)(=O)c1ccc(F)cc1)OCCCC[C@H](C)O2	nt	nt	-72.2	-9.0	nt	2.6	nt
O=C(NNC(=O)c1sc2ccccc2c1Cl)Nc1ccc(Cl)cc1	0.4	18.9*	-9.6	11.9	-1.6	nt	1.1
COc1cc2c(cc1OC)-c1cc(Nc3ccc(F)cc3)nc(=O)n1CC2	1.7	37.3*	-5.7	nt	-5.0	1.2	2.5
O=C(Nc1ccc(OC(F)(F)F)cc1)N1CCN(c2ccnc3cc(Cl)ccc23)CC1	-12.8	38.5*	-18.2	nt	-1.7	4.1	-4.1
CC(C(=O)NCCN1CCOCC1)c1ccc([N+](=O)[O-])cc1 (stereo unspecified)	1.3	2.3	-10.5	nt	-8.1	-0.5	nt
